# Source: article PMC5540273 (PLoS ONE, 2017)
# Assays:
# Settings in all cases: concentration: 1 μM, replicates: in singlicate; n = 1
# AAK1 = system: AAK1
# ABL1-nonphosphorylated = system: ABL1-nonphosphorylated
# ABL1-phosphorylated = system: ABL1-phosphorylated
# ABL2 = system: ABL2
# ACVR1B = system: ACVR1B
# ACVR1 = system: ACVR1
# ACVR2A = system: ACVR2A
# ACVR2B = system: ACVR2B
# ACVRL1 = system: ACVRL1
# ADCK3 = system: T1, ADCK3
# T1 construct: gene CABC1
# ADCK4 = system: ADCK4
# AKT1 = system: AKT1
# AKT2 = system: AKT2
# AKT3 = system: AKT3
# ALK = system: ALK
# AMPK-alpha1 = system: T2, AMPK-alpha1
# T2 construct: gene PRKAA1
# AMPK-alpha2 = system: T3, AMPK-alpha2
# T3 construct: gene PRKAA2
# ANKK1 = system: ANKK1
# ARK5 = system: T4, ARK5
# T4 construct: gene NUAK1
# ASK1 = system: T5, ASK1
# T5 construct: gene MAP3K5
# 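Note: KINOMEscan kinase panel screen.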
Structure (SMILES),%Inh (AAK1) [%],%Inh (ABL1-nonphosphorylated) [%],%Inh (ABL1-phosphorylated) [%],%Inh (ABL2) [%],%Inh (ACVR1B) [%],%Inh (ACVR1) [%],%Inh (ACVR2A) [%],%Inh (ACVR2B) [%],%Inh (ACVRL1) [%],%Inh (ADCK3) [%],%Inh (ADCK4) [%],%Inh (AKT1) [%],%Inh (AKT2) [%],%Inh (AKT3) [%],%Inh (ALK) [%],%Inh (AMPK-alpha1) [%],%Inh (AMPK-alpha2) [%],%Inh (ANKK1) [%],%Inh (ARK5) [%],%Inh (ASK1) [%]
COc1cccc(CC(=O)N2CCc3cc(-c4cn(C)c5ncnc(N)c45)ccc32)c1 [GSK2608899],18,57,4,30,14,0,0,61,19,2,0,0,8,27,5,15,25,6,19,14
Cc1cc(-c2ccnc(Nc3cccc(C#N)c3)n2)cc(C)c1O [GSK1440913],79,25,1,37,0,96.5,8,88,17,35,72,0,0,0,7,17,32,9,23,0
COC(=O)Nc1nc2ccc(Oc3ccc(NC(=O)Nc4cc(C(F)(F)F)ccc4F)cc3)cc2[nH]1.Cl [GW654607],17,99.4,57,94,0,0,0,0,0,1,54,0,100,0,18,19,15,13,9,12
COc1cccc(C2=C(Nc3cccc(O)c3)C(=O)NC2=O)c1 [SB-390771],38,0,4,10,0,18,0,6,0,5,32,0,7,0,4,16,3,0,12,7
Nc1cccc(-c2ccc3c(N)n[nH]c3c2)c1 [GSK2193613],55,34,37,21,0,11,0,19,0,3,16,0,0,23,0,0,16,16,0,0
Fc1cc(Cl)ccc1Nc1ccnc2cc(-c3ccc(CN4CCSCC4)o3)ccc12 [GW560106],4,95.9,98.7,89,21,84,14,91,49,3,31,0,2,0,28,3,18,14,13,0
COc1cc(Nc2nccc(N3CCC(NS(=O)(=O)c4ccc(NC(C)=O)cc4)CC3)n2)cc(OC)c1OC [GSK1379825],68,0,2,38,34,66,47,59,0,80,96.2,0,15,0,32,17,50,0,43,0
Cc1nn2c(=O)cc(N3CCO[C@H](C)C3)nc2n1Cc1cccc(Cl)c1Cl [GSK2373693],1,0,0,14,22,0,14,0,0,15,2,0,7,4,22,0,11,0,0,8
COc1cccc2c(-c3ccncc3)c(-c3ccc(F)cc3)nn12 [GW468513],10,0,0,5,76,31,0,3,3,43,38,0,34,5,27,0,18,11,19,0
CS(=O)(=O)c1cccc(CNc2nc(Nc3ccc4c(c3)CCC(=O)N4)ncc2C(F)(F)F)c1,21,54,16,0,0,0,0,0,0,0,4,0,0,0,0,7,0,3,86,0
CC(C)(C)c1ccc(C(=O)Nc2cn3cc(-n4ccnc4)ccc3n2)cc1,12,44,21,22,7,0,10,8,0,2,19,6,0,0,0,14,0,82,2,80
COC(=O)Nc1nc2cc(Oc3ccc(NC(=O)Nc4cccc(SC)c4)cc3)ccc2[nH]1.Cl [GW697999],0,91.4,90.1,76,0,0,0,0,0,0,48,0,0,0,25,5,0,10,0,2
Cc1ccc(Nc2ccnc(Nc3ccc(C)c(F)c3)n2)cc1O.Cl [GW582868],0,3,47,70,0,88,53,92.9,62,14,74,0,0,0,38,0,0,0,40,0
CCOc1nccc(-c2c(-c3ccc(F)cc3)ncn2C2CCNCC2)n1 [SB-249175],11,35,2,0,100,11,9,0,1,13,8,0,0,16,52,1,5,0,7,0
N#CC1(c2cccc(C(=O)Nc3cccc(Oc4ccc5nc(NC(=O)C6CC6)sc5n4)c3)c2)CC1,3,100,98.7,95,0,0,3,1,0,40,2,27,6,0,15,17,27,0,0,0
O=C(Nc1c(F)cccc1F)c1cc(C(=O)c2ccccc2F)c[nH]1 [GSK1326180],0,0,0,0,20,0,0,0,9,11,20,0,0,0,33,0,0,2,0,8
Cc1ccc(O)cc1Nc1ccnc2ccc(C(C)(C)C)cc12 [GW856805],10,98.1,99.6,90.2,24,24,8,62,1,0,88,27,29,18,44,8,19,7,0,1
Nc1ncnc2scc(-c3ccc(NC(=O)Cc4cc(F)ccc4F)cc3)c12.O=C(O)C(F)(F)F [SB-731254-M],10,80,50,9,14,0,24,1,0,16,3,0,0,9,18,18,11,49,2,10
COc1ccc(C)c(Nc2ccnc(Nc3ccc(-c4cnc[nH]4)cc3)n2)c1.Cl [GW784041],29,95.4,97.1,92.8,74,99,93.5,93.3,91.7,40,53,14,0,8,0,30,0,0,99.3,0
CN(C)CCNS(=O)(=O)c1ccc(-c2ccnc3[nH]ccc23)cc1 [GSK977620],21,0,0,8,6,0,0,0,0,10,0,57,18,75,50,53,43,0,39,0
